Source: PubChem BioAssay (NCATS)
“And” between values parts separate entries of the source, which are not always exact repeats. Identical values can stand only once. Results filed as inconclusive are left out. The source made the active and inactive calls. Unless noted, the call rests on the fitted dose curve; in most records, active means well fitted curve in the direction sought with a large enough effect; inconclusive means small, poorly fitted or top-dose-only effect, or another doubt; inactive means no such curve, though single readings can be large; an effect the other way counts as inactive or inconclusive. Where a SMILES comes first, the peptide text is derived from it.

Legend:
[1] = qHTS to identify inhibitors of the type 1 interferon - major histocompatibility complex class I in skeletal muscle: primary screen against the NCATS Mechanism Interrogation Plate v5.0 (MIPE) Libary (AID 1347411); further: nearly all actives have a fitted effect of over 65% in size; further: potency means the concentration at half of the fitted maximal effect
Outline: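 Luminescence from HiBiT-tagged endogenous HLA-B*08:01 served as the MHC class I read-out. CRISPR-engineered C25cl48 human myoblasts received 4.0 ng/ml IFN-beta plus compound for 24 hrs, with an 11-point, 1:3 series topping at 46 uM final.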

[2] = Primary qHTS for inhibitors of nuclear receptor binding SET domain protein 2 (NSD2) in an isogenic RCH-ACV NSD2 p.E1099K mutant (9B) (AID 1645876); further: nearly all actives have a fitted effect of over 70% in size; further: potency means the concentration at half of the fitted maximal effect
[3] = Primary qHTS for inhibitors of nuclear receptor binding SET domain protein 2 (NSD2) in an RCH-ACV wild type WT cells (2C) (AID 1645877); further: nearly all actives have a fitted effect of over 70% in size; further: potency means the concentration at half of the fitted maximal effect
[4] = molecular target: Glutathione peroxidase 1 (Homo sapiens) (UniProt P07203); assay: Primary qHTS Assay for Inhibitors of Recombinant Selenoprotein Glutathione Peroxidase 1 (GPX1) (AID 1845191); further: nearly all actives have a fitted effect of over 65% in size
Outline: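 Recombinant GPX1 (10 nM final) was preincubated with compound for 30 min at room temperature, then reacted with 1 mM GSH, 0.5 mM CHP, 0.5 mM NADPH and 100 nM glutathione reductase; NADPH fluorescence (340/450 nm) was read at 0 and 15 min.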

[5] = molecular target: Phospholipid hydroperoxide glutathione peroxidase GPX4 (Homo sapiens) (UniProt P36969); assay: Primary qHTS Assay for Inhibitors of Recombinant Selenoprotein Glutathione Peroxidase 4 (GPX4) (AID 1845192); details: outcome: dose series up to 50 µM unless noted; further: nearly all actives have a fitted effect of over 65% in size
Outline: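 GR-coupled readout: 100 nM GR, 1 mM GSH, 0.5 mM NADPH; NADPH fluorescence (ex 340/em 450 nm) read at t=0 and after 15 min RT. GPX4 200 nM, preincubated 30 min with compound; substrate 0.5 mM CHP.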

[6] = qHTS drug screen for cell cycle checkpoint inhibitors in PARPi-resistant BRCA-mutant ovarian cancer cell lines. (AID 1963452; calls by dose curve; further: potency means the concentration at half of the fitted maximal effect); details: PEO1/OlaR viability, CellTiter-Glo luminescence, 96 h; for Z-AUC: stronger effect = lower value
Outline: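 PEO1, PEO4 and PEO1/OlaR ovarian cancer cells, 600 per well, exposed 96 h at 37C to a dilution series. Viability read by CellTiter-Glo luminescence, normalized to DMSO and empty wells; activity summarized as Z-AUC.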

[7] = molecular target: Tyrosine-protein kinase Yes (Homo sapiens) (UniProt P07947); assay: qHTS for small molecule inhibitors of Yes1 kinase: Primary Screen (AID 686947);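 further: plate controls were DMSO with enzyme for no effect and no-enzyme DMSO wells for full effect; nearly all actives have a fitted effect of over 60% in size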
Outline: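 Yes1 (4 nM) preincubated 20 min with compound, then 60 min room-temperature reaction with 0.1 mM ATP and 0.3 mg/mL poly(E4Y) in pH 7.5 Tris, 10 mM MgCl2. ADP measured by ADP-Glo luminescence, normalised to enzyme/no-enzyme controls.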

[8] = qHTS for small molecule inhibitors of Yes1 kinase: Counter Assay (AID 686950);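 further: no kinase present so only ADP-Glo detection of a fixed ADP amount is tested; luminescence from ADP-Glo reporting ADP in a fixed ATP and ADP mixture; series mostly up to about 77 µM; 0% = DMSO wells with ATP plus ADP and -100% = ATP-only wells without ADP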
Outline: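 Enzyme-free ADP-Glo interference check: compounds were preincubated 20 min in buffer, then an ATP/ADP mix (0.08 mM ATP, 0.02 mM ADP final) was added for 60 min at room temperature before two-step ADP-Glo luminescence detection.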

[9] = measured here: PEO1 parental Z-AUC

Chain of Phospholipid hydroperoxide glutathione peroxidase GPX4 (Homo sapiens) (P36969 whole entry, looked up): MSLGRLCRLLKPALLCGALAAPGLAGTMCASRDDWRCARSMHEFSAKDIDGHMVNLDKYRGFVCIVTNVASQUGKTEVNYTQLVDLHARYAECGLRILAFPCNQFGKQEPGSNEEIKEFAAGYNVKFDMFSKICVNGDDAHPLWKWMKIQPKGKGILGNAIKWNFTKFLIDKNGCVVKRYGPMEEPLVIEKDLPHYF
Chain of Glutathione peroxidase 1 (Homo sapiens) (P07203 whole entry, looked up): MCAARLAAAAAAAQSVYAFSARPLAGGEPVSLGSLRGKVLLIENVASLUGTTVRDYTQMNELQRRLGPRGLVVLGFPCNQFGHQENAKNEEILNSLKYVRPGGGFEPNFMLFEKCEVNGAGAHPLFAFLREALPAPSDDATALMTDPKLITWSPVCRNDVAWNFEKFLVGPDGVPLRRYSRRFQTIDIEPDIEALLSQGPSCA
Chain of Tyrosine-protein kinase Yes (Homo sapiens) (P07947 whole entry, looked up): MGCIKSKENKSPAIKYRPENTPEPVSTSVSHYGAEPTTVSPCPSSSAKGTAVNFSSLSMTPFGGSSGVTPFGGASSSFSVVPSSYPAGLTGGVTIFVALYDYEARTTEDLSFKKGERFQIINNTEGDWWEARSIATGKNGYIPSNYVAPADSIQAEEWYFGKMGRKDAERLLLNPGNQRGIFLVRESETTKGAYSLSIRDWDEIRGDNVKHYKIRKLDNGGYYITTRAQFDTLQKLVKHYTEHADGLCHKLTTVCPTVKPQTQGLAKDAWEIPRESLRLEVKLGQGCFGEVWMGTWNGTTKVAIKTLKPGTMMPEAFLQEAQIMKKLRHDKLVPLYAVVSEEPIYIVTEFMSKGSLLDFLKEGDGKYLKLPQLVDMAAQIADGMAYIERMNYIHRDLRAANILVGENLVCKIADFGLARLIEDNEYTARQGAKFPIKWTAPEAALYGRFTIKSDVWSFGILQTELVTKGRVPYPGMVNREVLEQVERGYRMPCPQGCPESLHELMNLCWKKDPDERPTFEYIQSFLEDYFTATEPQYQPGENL

Row | SMILES | Potency [1] | Potency [2] | Potency [3] | Potency [4] | Potency [5] | Z-AUC [6] | Z-AUC [6, 9] | Z-AUC ([6]; measured here: PEO4 Z-AUC) | Potency [6] | Potency [7] | outcome [8]
1 | CC1(N)CCN(c2cccnc2NC(=O)c2nc(-c3ncccc3C(F)(F)F)cnc2N)CC1 | inactive | 16.6 µM (active) | 20.9 µM (active) | inactive | inactive | 0.421 (inactive) | -0.000608 | 0.765 | – | – | –
2 | N[C@@H](CCC(=O)O)C(=O)N[C@@H](Cc1c[nH]c2ccccc12)C(=O)O (H-Glu-Trp-OH) | inactive | inactive | inactive | inactive | inactive | 1.08 (inactive) | 0.582 | 0.474 | – | – | –
3 | Cc1c(-c2c(-c3ccc(F)o3)sc3ncnc(O[C@@H](Cc4ccccc4OCc4ccnn4CC(F)(F)F)C(=O)O)c23)ccc(OCCN2CCN(C)CC2)c1Cl | inactive | 0.662 µM (active) | 0.166 µM (active) | inactive | – | 0.0867 (inactive) | 0.964 | 1 | – | – | –
4 | C=C1C(=O)O[C@H]2C[C@H](C)C(/C=C/C(C)=O)=CC[C@H]12 | 6.58 µM (active) | 1.48 µM (active) | 1.32 µM (active) | inactive | inactive | 0.205 (inactive) | -0.357 | -0.273 | – | – | –
5 | COC(=O)[C@H]1[C@@H](O)[C@@]2(O)c3c(OC)cc(O[C@@H]4O[C@@H]([C@@H](O)CO)CO[C@H]4OC)cc3O[C@@]2(c2ccc(OC)cc2)[C@@H]1c1ccccc1 | inactive | 4.68 µM (active) | 2.95 µM (active) | inactive | inactive | 1.19 (inactive) | 0.913 | 0.648 | – | – | –
6 | COc1ccc(S(=O)(=O)N[C@@H](CNc2nc(C)nc(N3CCC(c4ccc5c(n4)NCCC5)CC3)c2C)C(=O)O)cc1 | inactive | inactive | inactive | inactive | inactive | – | -1.54 | -1.12 | 0.0616 µM (active) | – | –
7 | CNC(=O)Cn1cc(-c2ccc3c(c2)C(F)CC32NC(=O)N(CC(=O)N(Cc3ccc(F)cc3)[C@@H](C)C(F)(F)F)C2=O)cn1 (stereo not given in full) | inactive | 0.0525 µM (active) | 0.0661 µM (active) | inactive | inactive | 0.811 (inactive) and 1.3 (inactive) | 0.434 and 1.73 | 0.0101 and 0.997 | – | – | –
8 | COc1ccc(COc2ccc(Cc3cnc(N)nc3N)cc2OC)cc1 | inactive | inactive | inactive | inactive | inactive | 0.614 (inactive) | 0.516 | 0.82 | – | inactive | inactive
9 | C[C@H]1CNCCCN1S(=O)(=O)c1cccc2cncc(F)c12 | inactive | inactive | inactive | inactive | inactive | -0.978 (inactive) | -0.15 | 0.771 | – | – | –
10 | C=CC(=O)N1CCC(CNc2ncnc(N)c2-c2ccc(Oc3ccccc3)cc2)CC1 | inactive | 16.6 µM (active) | 5.9 µM (active) | inactive | – | 1.54 (inactive) | 1.18 | 1.23 | – | – | –
11 | CC1(C)S[C@H]2[C@H](NC(=O)[C@@H](N)c3ccc(O)cc3)C(=O)N2[C@H]1C(=O)O | inactive | inactive | inactive | inactive | – | -0.122 (inactive) | 0.11 | 0.161 | – | – | –
12 | O=C1Cc2cc(C(=O)NC3C[C@H]4CC[C@@H](C3)N4S(=O)(=O)CC3CCN(CCCC(F)(F)F)CC3)c(Cl)cc2N1 (stereo not given in full) | inactive | inactive | inactive | inactive | inactive | -0.571 (inactive) | -0.873 | -0.957 | – | – | –
